# This is part of a sample that, as a whole, favours compounds with a hit. Of some 83,000 tested, about 20% had one in any assay.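 A percent growth of 40 corresponds to 60% growth inhibition; 0 means no net growth; -100 means all cells died. Active threshold: below 10.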 Values without a mark were called inactive. Activity calls are given as the source filed them.
# Columns and labels:
# Assay in all cases: NCI-60 one-dose screen, 48 h (100 = growth as untreated, 0 = no growth, -100 = all killed)
# Conditions in all cases: 10 µM unless noted
# NCI-H23 lung = tested on: NCI-H23 lung
# NCI-H226 lung = tested on: NCI-H226 lung
# NCI-H322M lung = tested on: NCI-H322M lung
# HOP-62 NSCLC = tested on: HOP-62 NSCLC
# NCI-H460 lung = tested on: NCI-H460 lung
# HOP-92 NSCLC = tested on: HOP-92 NSCLC
# NCI-H522 lung = tested on: NCI-H522 lung
# A549/ATCC NSCLC = tested on: A549/ATCC NSCLC
# 786-0 renal = tested on: 786-0 renal
# COLO 205 colon = tested on: COLO 205 colon
# DU-145 prostate = tested on: DU-145 prostate
# K-562 leukemia = tested on: K-562 leukemia
# MALME-3M melanoma = tested on: MALME-3M melanoma
# MDA-MB-231 breast = tested on: MDA-MB-231 breast
# RXF 393 renal = tested on: RXF 393 renal
# SF-268 CNS = tested on: SF-268 CNS
# SF-295 CNS = tested on: SF-295 CNS
# SF-539 CNS = tested on: SF-539 CNS
# UACC-257 melanoma = tested on: UACC-257 melanoma
# M14 melanoma = tested on: M14 melanoma
Structure (SMILES),growth (NCI-H23 lung),growth (NCI-H226 lung) [%],growth (NCI-H322M lung),growth (HOP-62 NSCLC),growth (NCI-H460 lung),growth (HOP-92 NSCLC),growth (NCI-H522 lung),growth (A549/ATCC NSCLC),growth (786-0 renal),growth (COLO 205 colon),growth (DU-145 prostate) [%],growth (K-562 leukemia),growth (MALME-3M melanoma),growth (MDA-MB-231 breast),growth (RXF 393 renal) [%],growth (SF-268 CNS) [%],growth (SF-295 CNS),growth (SF-539 CNS),growth (UACC-257 melanoma),growth (M14 melanoma)
O=C1/C(=C\c2cccn2Cc2ccc(F)cc2)c2ccccc2N1c1c(Cl)cccc1Cl,81.1%,64,69.4%,92.1%,87.7%,66%,77%,69.4%,76.6%,84.9%,91.2,70.8%,87.6%,75%,81.5,79.9,81.9%,87.5%,90.3%,94.9%
O=C(O)/C=C(\c1nc2ccc([N+](=O)[O-])cc2[nH]1)c1cc(Cl)ccc1O,4.9% (active),34.4,33.6%,42.8%,14.4%,8.34% (active),2.47% (active),27%,44%,27.5%,39.9,14.7%,6.7% (active),13.1%,39.1,32.2,21.6%,26.3%,17.8%,25.8%
CCCCn1c(C)nc2ccc(Nc3nc(Cl)nc4nc[nH]c34)cc21,75.3%,62.4,82.5%,66.1%,70.9%,-11.2% (active),73.2%,81.4%,55.4%,86.8%,80.3,69.8%,78.1%,64.8%,62.9,76,76.3%,79.9%,92.5%,68.3%
O=C(/C=C/c1cccc([N+](=O)[O-])c1)c1ccc(Nc2nc(N3CCCCC3)nc(N3CCCCC3)n2)cc1,98.7%,74.2,103%,105%,96%,102%,87.2%,85.7%,93.9%,108%,98.7,97.7%,118%,103%,100,97.5,93.2%,99.6%,97.4%,98%
Cc1nc2ccc(Nc3nc(N4CCOCC4)nc(N4CCN(C)CC4)n3)cc2n1Cc1ccccc1,92%,95.8,76.1%,86.6%,97.8%,64.5%,93.2%,85.1%,72.8%,73.2%,98.4,29.3%,65.7%,68.5%,61.1,68.8,90.1%,76.5%,82.5%,83.4%
CC1=NOCC(=O)N1,106%,102,111%,105%,107%,96%,92.8%,89.7%,101%,108%,111,92.1%,117%,102%,103,107,87.7%,99.3%,101%,103%
N#Cc1ccc(NC(=O)Nc2nc3ccc(OC(F)(F)F)cc3s2)cc1,-22.1% (active),12.7,4% (active),3.68% (active),-3.29% (active),-13.1% (active),-33.5% (active),3.01% (active),-12.6% (active),-90.1% (active),23.1,1.23% (active),-7.94% (active),-18.4% (active),21.9,21.1,-25.8% (active),7.97% (active),-20.7% (active),5.97% (active)
Fc1ccc(-c2ccnc3nc(-c4ccncc4)nn23)cc1,112%,102,99.4%,113%,104%,120%,107%,98.4%,88.8%,108%,101,98.1%,114%,113%,105,97.1,111%,101%,111%,107%
C=C(C)c1ccc(/C=N/NC(N)=S)cc1,103%,86.3,111%,77.4%,99.9%,131%,103%,118%,11.4%,120%,97.6,89%,116%,96.8%,94.6,109,76.5%,99.2%,257%,87.2%
Cc1ccc2cc3c(NC(=O)c4cccnc4)nn(C)c3nc2c1,90%,85.3,89.4%,101%,98.2%,81.5%,67.1%,95.7%,98.6%,85.5%,100,85.8%,99.1%,83.8%,89.3,97.3,101%,97.1%,99.3%,93.3%
Nc1nc2c(c3ncccc13)C(c1ccccc1)Cc1ncccc1-2 (stereo not given),83.3%,88.4,102%,72.1%,92%,96.1%,42.9%,72.3%,104%,87.8%,103,27.1%,76.1%,65.9%,99.3,86.4,67.4%,78.1%,93.1%,44.8%
CC(=O)c1ccc(Nc2nc(Cl)nc(Oc3c(Cl)cccc3Cl)n2)cc1,92.3%,74.9,104%,101%,79.9%,81.2%,64.4%,83.8%,100%,99.7%,91.1,82.5%,83.2%,80%,101,91.3,89.6%,90.4%,95.4%,101%
CC1(C)CC[C@]2(C(=O)N3CCNCC3)CC[C@]3(C)C(=CC[C@@H]4[C@@]5(C)CCC(=O)C(C)(C)[C@@H]5CC[C@]43C)[C@@H]2C1,103%,99.4,108%,97.3%,109%,109%,94.5%,102%,102%,105%,109,109%,112%,112%,115,100,99.5%,101%,106%,109%
COc1ccc2cc(-c3nc(C)c(C(C)=O)c(-c4ccc(C)cc4)n3)ccc2c1,89.2%,80.1,87.5%,105%,92.6%,86.2%,81.3%,92.4%,87.9%,102%,107,125%,91.2%,81%,81.6,101,99.6%,89.6%,101%,91.1%
COc1cc(CN2CCO[C@H](COc3cccc(F)c3)C2)ccc1Cl,48.8%,59.7,73.3%,33.4%,24.8%,48.6%,30.7%,29.3%,52%,12.5%,41.5,21.1%,63.8%,33.2%,79.3,48.2,28%,59.5%,19.2%,39.1%
CC(C)(C)CC(C)(C)NCc1cc(C(C)(C)C)cc(CNC(C)(C)CC(C)(C)C)c1O,38.7%,72.7,83.3%,69.4%,50.8%,-1.38% (active),8.73% (active),67.6%,71.1%,0.858% (active),66.6,3.08% (active),51%,23.3%,76.2,85.2,57.7%,83.8%,75.3%,70.1%
